{"source": "PubChem BioAssay", "target": "Pantothenate synthetase (Mycobacterium tuberculosis (strain ATCC 25618 / H37Rv)) (UniProt P9WIL5)", "sequence (P9WIL5 whole entry, looked up)": "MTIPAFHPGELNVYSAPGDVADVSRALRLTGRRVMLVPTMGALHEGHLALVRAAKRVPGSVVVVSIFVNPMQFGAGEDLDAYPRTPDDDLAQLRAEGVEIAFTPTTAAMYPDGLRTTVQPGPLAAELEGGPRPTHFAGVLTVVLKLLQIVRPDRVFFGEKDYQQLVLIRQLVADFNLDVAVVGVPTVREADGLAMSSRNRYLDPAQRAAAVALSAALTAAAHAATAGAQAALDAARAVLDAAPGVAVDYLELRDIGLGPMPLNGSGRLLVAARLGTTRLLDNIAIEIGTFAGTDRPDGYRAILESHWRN", "assay": "Coupled enzyme confirmation of inhibitors against recombinant Mtb PanC (AID 375);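 note: 0% = full reaction with vehicle and 100% = no enzyme background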", "conditions": "coupled enzyme assay; at 10 µM, active compounds read high", "note": "The source made the active and inactive calls. The rule behind the calls is not given here.", "data": [{"compound": "COc1ccc(CN(Cc2nc3ccccc3c(=O)[nH]2)C(=O)NC2CCCCC2)cc1", "values": [{"measurement": "inhibition", "value": "5% (inactive)"}]}, {"compound": "CC(C)CNC(=O)c1ccccc1NC(=O)CN(c1ccc2c(c1)OCCO2)S(C)(=O)=O", "values": [{"measurement": "inhibition", "value": "0% (inactive)"}]}, {"compound": "CC1(C)CC(=O)C2=C(C1)N(CC1CCCO1)C(=O)C2(O)C(F)(F)F", "note": "(configuration not stated)", "values": [{"measurement": "inhibition", "value": "0% (inactive)"}]}, {"compound": "CCc1nnc(NC(=O)CN2CCN(c3ccccc3OC)CC2)s1", "values": [{"measurement": "inhibition", "value": "4% (inactive)"}]}, {"compound": "O=C(CSc1nnc(-c2ccccc2)o1)N1CCc2ccccc2C1", "values": [{"measurement": "inhibition", "value": "0% (inactive)"}]}, {"compound": "O=P(O)(O)c1ccccc1OCCOCCOc1ccccc1P(=O)(O)O", "values": [{"measurement": "inhibition", "value": "4% (inactive)"}]}, {"compound": "Cc1ccc(-n2c(N)c(C(N)=O)sc2=S)cc1", "values": [{"measurement": "inhibition", "value": "6% (inactive)"}]}, {"compound": "CC(C)CCNC(=O)C1CCN(C(=O)N(C)C)CC1", "values": [{"measurement": "inhibition", "value": "0% (inactive)"}]}, {"compound": "Cc1nnc(SCc2nc3ccccc3s2)n1-c1ccccc1", "values": [{"measurement": "inhibition", "value": "3% (inactive)"}]}, {"compound": "COc1ccccc1C(=O)Nc1nc2ccc(S(C)(=O)=O)cc2s1", "values": [{"measurement": "inhibition", "value": "0% (inactive)"}]}, {"compound": "CCOC(=O)N1CCC(N(CCCOC)C(=O)Nc2ccc(CC)cc2)CC1", "values": [{"measurement": "inhibition", "value": "0% (inactive)"}]}, {"compound": "COC(=O)c1ccc(CN(c2ccccc2OC)S(=O)(=O)c2cccs2)o1", "values": [{"measurement": "inhibition", "value": "2% (inactive)"}]}, {"compound": "Cc1ccc(OC(=O)CCC(=O)OCCCC(F)(F)C(F)(F)F)cc1", "values": [{"measurement": "inhibition", "value": "3% (inactive)"}]}, {"compound": "CCN(CC)CCOc1cccc(C(C)C)c1", "values": [{"measurement": "inhibition", "value": "4% (inactive)"}]}, {"compound": "Cc1occc1C(=O)Nc1ccccc1NC(=O)c1ccoc1C", "values": [{"measurement": "inhibition", "value": "3% (inactive)"}]}, {"compound": "N#Cc1ccc(CSc2nnc(-c3cccs3)n2-c2ccccc2)cc1", "values": [{"measurement": "inhibition", "value": "0% (inactive)"}]}, {"compound": "CC1CCN(CCCNC(=O)c2cn(C)c3ccc(S(=O)(=O)N4CCCC4)cc3c2=O)CC1", "values": [{"measurement": "inhibition", "value": "0% (inactive)"}]}]}
